Bioassay records: PubChem, The Scripps Research Institute Molecular Screening Center
Most compounds without a hit are left out; they make up all but 4.8% or so of the library.
ssDAF-12 act = S. stercoralis DAF-12 activation, primary screen | HEK293 ssDAF-12/GRIP1 lit1-tk-luc reporter, luminescence; % of 3 µM dafachronic acid response | activation, % at 6.8 µM | hit rate 1% among 370,000 | AID 652126;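 active means activation above the mean over all tested compounds plus 3 SD, cut at about 0.9% in these data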;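 further: 0% = DMSO-only wells and 100% = 3 µM delta7-dafachronic acid wells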
DAX1 inh-1 = inhibitors of DAX1 repression of SF-1 activated StAR promoter | HEK293T StAR-luciferase reporter, SF-1/DAX-1 repression relief | inhibition, % at 6.8 µM | hit rate 1.1% among 370,000;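 active means inhibition above the mean over all tested compounds plus 3 SD, cut at about 3.6% in these data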;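 further: 0% = DAX-1 cells with DMSO and 100% = cells lacking DAX-1 with DMSO; higher inhibition means more luminescence from relief of DAX-1 repression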
hgDAF-12 ag = agonists of H. glycines DAF-12 nuclear receptor; activation, % at 6.8 µM; hit rate 1.8% among 370,000; AID 687014; HEK293 GAL4-hgDAF12 UAS-luciferase reporter, agonist luminescence; normalized to butyrate control;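 active means activation above a cutoff set at the mean of all screened compounds plus 3 SD, cut at about 10% in these data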;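 further: 0% = DMSO wells and 100% = sodium butyrate wells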
hcDAF-12 act = activators of H. contortus DAF-12 nuclear receptor; HEK293 hcDAF-12 lit1-tk-luc reporter, luminescence; 0% DMSO, 100% Δ7-dafachronic acid; activation, % at 6.8 µM; hit rate 1.4% among 370,000; AID 652067;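 active means activation above the mean of all tested compounds plus 3 SD, cut at about 5.5% in these data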;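 further: 100% = response to 3 µM Δ7-dafachronic acid high control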
SMARCA2 activ = increases SMARCA2 function in MMTV reporter cells | activation, % at 9.1 µM | AID 652017 | hit rate 1% among 370,000 | MG213 cells, MMTV-luciferase reporter, dexamethasone, overnight; in the data active means activation above about 7.8%;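 further: 0% = vehicle wells and 100% = reference activator wells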
DAX1 inh-2 = inhibits human nuclear receptor DAX1. P51843. HEK293 Gal4-DAX1 luciferase reporter, luminescence. inhibition, % at 6.75 µM. hit rate 0.99% among 340,000. AID 504766;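 active means inhibition above the mean over all tested compounds plus 3 SD, cut at about 4.2% in these data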;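 further: 0% = DAX1-transfected cells with DMSO and 100% = empty-vector control cells with DMSO; inhibition shows as a rise in luminescence from relieved DAX1 repression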
Target sequence (P51843 207-470 limits assumed): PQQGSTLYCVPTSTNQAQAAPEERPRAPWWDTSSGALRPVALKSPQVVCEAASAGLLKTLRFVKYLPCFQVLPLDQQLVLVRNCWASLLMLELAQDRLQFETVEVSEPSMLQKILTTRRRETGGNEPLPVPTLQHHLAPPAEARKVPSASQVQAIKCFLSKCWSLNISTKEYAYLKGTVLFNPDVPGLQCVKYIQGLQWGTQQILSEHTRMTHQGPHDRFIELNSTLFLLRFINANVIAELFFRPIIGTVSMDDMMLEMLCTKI
The depositor's hits bear a star.

How did CC(C)(C)c1ccc(S(=O)(=O)N2CCCC(C(=O)N3CCN(Cc4ccccc4)CC3)C2)cc1 (stereo unspecified) do in these assays?
ssDAF-12 act: -2; DAX1 inh-1: -3; hgDAF-12 ag: -2; hcDAF-12 act: -3; SMARCA2 activ: -4

How did Cc1ccc(C2CC(c3ccccc3OC(F)F)Nc3ncnn32)cc1 (stereo unspecified) do in these assays?
ssDAF-12 act: -1; DAX1 inh-1: 0; hgDAF-12 ag: 1; hcDAF-12 act: -1; SMARCA2 activ: 2; DAX1 inh-2: 5.3*

How did COCCn1c(SCC(=O)Nc2ccc(F)cc2F)nc2c([nH]c3ccccc32)c1=O do in these assays?
ssDAF-12 act: 1; DAX1 inh-1: 3; hgDAF-12 ag: -3; hcDAF-12 act: 4; SMARCA2 activ: -3; DAX1 inh-2: 0

Results for C[C@]12Cc3ccccc3C1CC1=N[C@@H](C3CCCCC3)O[C@@]13C[C@@H]2C(=O)N3C1CCN(Cc2ccccc2)CC1 (stereo partly specified) ?
ssDAF-12 act: 0; DAX1 inh-1: 0; hgDAF-12 ag: 1; hcDAF-12 act: 0; SMARCA2 activ: -8

Results for COc1ccc(NC(=O)c2ccccn2)cc1OC ?
ssDAF-12 act: 0; DAX1 inh-1: 1; hgDAF-12 ag: 12*; hcDAF-12 act: 2; SMARCA2 activ: 3; DAX1 inh-2: 4.4*

What do the screens show for `c1ccc(Nc2nnc(-c3cccc4ccccc34)o2)cc1`?
ssDAF-12 act: 1.2*; DAX1 inh-1: 2; hgDAF-12 ag: 8; hcDAF-12 act: 6.3*; SMARCA2 activ: 4

Results for CN=C1S/C(=C\c2cn(CC(=O)OC)c3ccccc23)C(=O)N1C ?
ssDAF-12 act: 0.9*; DAX1 inh-1: 0; hgDAF-12 ag: -2; hcDAF-12 act: 5; SMARCA2 activ: -4; DAX1 inh-2: 0

What do the screens show for `Cc1ccc(O)c(/C=N/NC(=O)c2[nH]ncc2Br)c1`?
ssDAF-12 act: -1; DAX1 inh-1: 0; hgDAF-12 ag: 2; hcDAF-12 act: 6.2*; SMARCA2 activ: 4; DAX1 inh-2: 2

What do the screens show for `CCOC(=O)N1CCN(C(=O)C[C@H]2C[C@@]3(C(=O)OC)C(=C[C@H](C4CCCC4)O[C@@H]3C)N(Cc3ccc(Cl)cc3Cl)C2=O)CC1`?
ssDAF-12 act: -2; DAX1 inh-1: -2; hgDAF-12 ag: 1; hcDAF-12 act: 0; SMARCA2 activ: -3

What do the screens show for `Cc1cccc(CNC(=S)OC2CCC23CCC(c2ccccc2)CC3)c1` (stereo unspecified)?
ssDAF-12 act: -1; DAX1 inh-1: -1; hgDAF-12 ag: 3; hcDAF-12 act: 4; SMARCA2 activ: 0

Results for O=C(Nc1nccs1)c1ccc(Cl)nc1 ?
ssDAF-12 act: 0; DAX1 inh-1: 0; hgDAF-12 ag: 3; hcDAF-12 act: 5.9*; SMARCA2 activ: 0; DAX1 inh-2: -1

What do the screens show for `COc1cccc(/C=N/NC(=O)CCNc2n[nH]c(=O)[nH]c2=O)c1OC`?
ssDAF-12 act: 1.5*; DAX1 inh-1: 1; hgDAF-12 ag: -5; hcDAF-12 act: -3; SMARCA2 activ: -5; DAX1 inh-2: -1

How did Cc1ccc(-n2c(SCC(=O)NN=Cc3c[nH]c4ccccc34)nnc2-c2ccccc2)cc1 do in these assays?
ssDAF-12 act: 0; DAX1 inh-1: -1; hgDAF-12 ag: -2; hcDAF-12 act: 1; SMARCA2 activ: -7

How did Cc1cccc(C(=O)Nc2ccc(N3CCN(S(C)(=O)=O)CC3)cc2)c1 do in these assays?
ssDAF-12 act: 0; DAX1 inh-1: 1; hgDAF-12 ag: 11*; hcDAF-12 act: 0; SMARCA2 activ: 5; DAX1 inh-2: 0

What do the screens show for `CCC(=O)Nc1ccc(C(=O)N/N=C/c2cc(Br)c(OC)cc2OC)cc1`?
ssDAF-12 act: 1.9*; DAX1 inh-1: 0; hgDAF-12 ag: 1; hcDAF-12 act: 5; SMARCA2 activ: 0; DAX1 inh-2: 0

How did COC(=O)c1cc2c(c3c4ccccc4n(S(=O)(=O)c4ccc(C)cc4)c13)C(=O)N(CC(C)C)C2 do in these assays?
ssDAF-12 act: 0; DAX1 inh-1: 0; hgDAF-12 ag: 2; hcDAF-12 act: 4; SMARCA2 activ: -4

What do the screens show for `O=C(C[n+]1cccc2ccccc21)c1ccc(Br)cc1`?
ssDAF-12 act: 2.2*; DAX1 inh-1: 0; hgDAF-12 ag: 3; hcDAF-12 act: 5; SMARCA2 activ: 1; DAX1 inh-2: 2
